# Measured values: PubChem BioAssay (NCI)
# The panel holds about 83,000 compounds, 20% with a hit somewhere; the sample as a whole holds those more often.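 For each line, cells grew in 96-well plates with the test compound present at a single concentration for 48 hours.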 Calls of active or inactive are those of the source. The calls were made as follows: active = growth percent below 10; inactive = the rest.
# Test system: HL-60(TB) leukemia
# Test: NCI-60 one-dose screen, 48 h (100 = growth as untreated, 0 = no growth, -100 = all killed)
# Settings: 10 µM unless noted
row,Structure (SMILES),growth
1,CC(=O)N=c1ccc2nc3c(cc(N)c4ccccc43)oc-2c1,-82.9% (active)
2,C#C[C@@]1(O)[C@@H](CO)O[C@@H](n2cc(Br)c3c(N)ncnc32)[C@@H]1O,-62.5% (active)
3,CC1(C)C2=C(C(=O)N1Cc1ccccc1)C(c1ccco1)N(C(=O)C1CCC1)CCN2 (stereo not given),99.1% (inactive)
4,CCCCCCC(=O)Nc1ncc(Cc2ccc(C)cc2)s1,-18.2% (active)
5,CNC(=O)c1cc(Oc2ccc(NC(=O)Nc3ccc(Cl)c(C(C)(C)C)c3)c(F)c2)ccn1,46.7% (inactive)
